Whole data set: some 3,200 compounds, median “TSA(with NAD+) / Primary screening (TSA) / delta Tm (K)” near -0.04, cut for the highest 2% near 0.37. This is one part of a sample in which the highest values are shown more often than they occur.
biological target: NAD-dependent deacetylase Sirtuin 1 (human, UniProt Q96EB6); assay: primary screen, delta tm; set-up: single well (n = 1, as 'the same TSA'); conditions: 10 µM
Sequence (Q96EB6 2-747 limits assumed): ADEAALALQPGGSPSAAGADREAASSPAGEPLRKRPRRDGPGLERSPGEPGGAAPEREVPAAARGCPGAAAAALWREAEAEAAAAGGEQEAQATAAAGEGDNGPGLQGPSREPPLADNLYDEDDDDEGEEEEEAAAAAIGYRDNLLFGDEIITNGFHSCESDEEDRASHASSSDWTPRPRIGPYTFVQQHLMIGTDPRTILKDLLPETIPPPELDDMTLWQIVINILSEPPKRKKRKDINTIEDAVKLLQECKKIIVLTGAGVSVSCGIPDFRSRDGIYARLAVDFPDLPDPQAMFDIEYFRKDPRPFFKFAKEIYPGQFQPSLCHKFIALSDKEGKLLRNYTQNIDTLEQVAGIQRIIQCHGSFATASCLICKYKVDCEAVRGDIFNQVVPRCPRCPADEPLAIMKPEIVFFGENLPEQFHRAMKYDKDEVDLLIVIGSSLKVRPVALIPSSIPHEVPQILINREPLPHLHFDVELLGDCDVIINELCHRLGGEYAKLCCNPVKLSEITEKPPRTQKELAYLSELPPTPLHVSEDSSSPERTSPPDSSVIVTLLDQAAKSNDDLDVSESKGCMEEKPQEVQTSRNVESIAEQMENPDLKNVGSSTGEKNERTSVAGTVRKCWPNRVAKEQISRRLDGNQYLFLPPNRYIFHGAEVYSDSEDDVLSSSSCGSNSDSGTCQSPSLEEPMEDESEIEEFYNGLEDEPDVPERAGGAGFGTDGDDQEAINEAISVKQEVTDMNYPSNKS

SMILES	TSA(with NAD+) / Primary screening (TSA) / delta Tm (K)
O=C1NC(=S)N/C1=C\c1ccccc1OCc1ccc(C(=O)O)cc1	0.23
CC1CCC(C(N)=O)CN1c1ncnc2ccsc12 (stereo not shown)	0.05
Cn1cc(CCC(=O)NCC(=O)O)c2ccccc21	-0.16
O=C1/C(=C/NNC(=O)C23CC4CC(CC(C4)C2)C3)c2ccccc2C(=O)N1Cc1ccccc1	0.56
CS(=O)(=O)c1ccc(NCCNC(=O)C23CC4CC(C2)CC(c2ccccc2)(C4)C3)c([N+](=O)[O-])c1	0.18
CC1(C)CC(=O)C(=CNNC(=O)CC23CC4CC(CC(C4)C2)C3)C(=O)C1	-0.06
COc1ccc(N(C)S(=O)(=O)c2cccc(C(=O)Nc3cccc(C#N)c3)c2)cc1	0.35
Cc1cc(N(C)C)n2nc(C(F)(F)F)c(-c3ccccc3)c2n1	-0.05
Cc1sc2nc(CN3CCCC3)nc(N3CCC(C(N)=O)CC3)c2c1C	0.12
Cc1ccccc1CNC(=O)CSc1nc2ccsc2c(=O)n1C	-0.22
COCCCn1ccc(Nc2nc(C)nc3[nH]ccc23)n1	-0.03
Cc1ccc(N(C)S(=O)(=O)c2cccc(C(=O)Nc3cccc(C#N)c3)c2)cc1	0.28
C[C@@H](N)CCO	-0.05
O=C(COC(=O)C1=COCCO1)Nc1cccc2ccccc12	0.09
Cc1nn2cccnc2c1C(=O)NCc1ccc(-c2nnn[nH]2)cc1	-0.06
CC1CCc2[nH]c3ccc(C(=O)Nc4cccc(S(=O)(=O)N(C)c5ccccc5)c4)cc3c2C1 (stereo not shown)	0.39
CC(=O)Nc1ccc(NCc2nnc3n(C)c(=O)c4ccccc4n23)cc1	-0.12
CN(c1ccccc1)S(=O)(=O)c1cccc(C(=O)Nc2ccccc2-c2nc3ccccc3[nH]2)c1	0.38
COc1ccc(N(C)S(=O)(=O)c2cccc(C(=O)Nc3ccc(Br)cc3F)c2)cc1	0.36
COc1cc(/C=N/NC(=O)c2cc3c(s2)CCCC3)ccc1OS(=O)(=O)c1cc(C)ccc1C	0.09
COc1cc(C(C)=O)ccc1COc1ccc(C(=O)OC(C)C(=O)NC23CC4CC(CC(C4)C2)C3)cc1OC (stereo not shown)	0.09
Cc1ccc(N(C)S(=O)(=O)c2cccc(C(=O)Nc3nc4ccccc4[nH]3)c2)cc1	-0.06
CCc1cc2c(N3CCN(Cc4ccc5c(c4)OCO5)CC3)nc(C)nc2s1	-0.04
CCC(=O)c1ccc(OCC(=O)NNC(=O)c2cc(C)oc2C)cc1	-0.03

SMILES	TSA(with NAD+) / Primary screening (TSA) / delta Tm (K)
O=C(Nc1ccc2c3c(cccc13)CC2)N1CCC(n2cncn2)CC1	-0.08
O=C1CCc2cc(NC(=O)c3cccnc3)ccc2N1	-0.13
NC(=O)c1cc(NC(=O)CC(c2ccccc2)c2ccccc2)cc(C(N)=O)c1	-0.06
NC(=O)c1oc2ccccc2c1NC(=O)Cc1ccc(Cl)c(Cl)c1	0.12
COc1ccc(N(C)S(=O)(=O)c2cccc(C(=O)Nc3ccc(Br)c(C(F)(F)F)c3)c2)cc1	0.69
CCNC(=O)NCc1ccc(NC(=O)Cc2cn(CC)c3ccccc23)cc1	0.09
COc1ccc(-c2cc(NC(=O)Cc3n[nH]c(=O)c4ccccc34)ccc2OC(F)F)cc1	0.07
COC(=O)c1cc(-c2csc(NC(=O)c3cccc(NC(=O)c4cnoc4C)c3)n2)c[nH]1	0.67
Cc1sc2ncnc(N3CCC(C(N)=O)CC3)c2c1C	0.06
CN(c1ccccc1)S(=O)(=O)c1cccc(NC(=O)CNc2cccc3ccccc23)c1	0.41
CC(=C/c1ccccc1)/C=N/NC(=O)c1cc(-c2ccc(C)cc2)n[nH]1	1.11
CCOc1cc(/C=N/NC(=O)c2cc3c(s2)CCCC3)ccc1OCC(=O)Nc1cccc(C(F)(F)F)c1	1.05
C=C(Br)CN	0.06
COc1ccc(N(C)S(=O)(=O)c2cccc(C(=O)Nc3ccc(Cl)cc3)c2)cc1	0.86
NC(=O)C1CCN(c2nc(CN3CCCCC3)nc3sc4c(c23)CCC4)CC1	-0.19
c1ccc(CN2CCCCCC2)c(CNc2ccc3nnnn3n2)c1	-0.04
Oc1cccc2c1Cc1c-2nc2ccc(Cl)cc2c1-c1ccccc1Cl	0.52
Cc1ccc(N(C)S(=O)(=O)c2cccc(C(=O)Nc3ccccc3Cl)c2)cc1	-0.13
O=C(CN1CCCCCCC1=O)NCCc1nc2ccccc2[nH]1	-0.22
COc1ccc(C(=O)NCCc2ccc(-c3csc(C)n3)s2)cc1	-0.09
O=C(Nc1cc(S(=O)(=O)N2CCOCC2)ccc1O)C1=COCCO1	-0.16
O=C(Nc1cnc2ccccc2c1)C(=O)N1CCC(Oc2ccccc2)CC1	0.06
CCc1c(C)c(C#N)c2nc3ccccc3n2c1Cl	-0.05
CN(c1ccccc1)S(=O)(=O)c1cccc(C(=O)Nc2ccccc2-c2ccccc2)c1	-0.02

SMILES	TSA(with NAD+) / Primary screening (TSA) / delta Tm (K)
N#Cc1c2c(c(Cl)n3c1nc1ccccc13)CCCC2	0.03
O=C(CN1CCCC2(CC=CCC2)C1)N1CCc2[nH]c3ccccc3c2C1 (stereo not shown)	0.06
Cc1ccc(N(C)S(=O)(=O)c2cccc(C(=O)Nc3cccc(C(=O)NC4CC4)c3)c2)cc1	-0.03
Cc1ccc(N(C)S(=O)(=O)c2cccc(C(=O)Nc3ccc(Br)c(C)c3)c2)cc1	0.73
Cc1ncc(CN2CCC(Nc3ccc4nnnn4n3)C(C)C2)s1 (stereo not shown)	0.09
CC(C)Cn1c(SCC(=O)Nc2sc3c(c2C(N)=O)CCC3)nnc1N1CCOCC1	-0.18
N#CC(C(=O)c1ccc(NS(=O)(=O)c2ccccc2)cc1)c1nc(-c2ccccn2)cs1 (stereo not shown)	0.47
COc1ccc2nc(C)c(C(=O)NC34CC5CC(CC(C5)C3)C4)cc2c1	-0.28
CN(c1ccccc1)S(=O)(=O)c1cccc(NC(=O)c2cc(Cl)nc3ccccc23)c1	0.16
Cc1ccc(N(C)S(=O)(=O)c2cccc(C(=O)Nc3cc(F)ccc3C)c2)cc1	-0.01
CN(Cc1nc(-c2cccnc2)no1)Cc1c[nH]nc1-c1cccnc1	-0.01
Cc1ccc(N(C)S(=O)(=O)c2cccc(C(=O)Oc3ccc4c(C)cc(=O)oc4c3)c2)cc1	0.16
Cc1sc2nc(-c3cccnc3)nc(N3CCC(C(N)=O)CC3)c2c1C	-0.01
CC1(c2cccc(NC(=O)c3ccc4c(c3)CCC4)c2)NC(=O)NC1=O (stereo not shown)	-0.13
Cc1ccc(-c2nnc(SCC(=O)NC(=O)NC(C)C)n2N)cc1	-0.04
Cc1ccc(-n2nnnc2SCc2nc3c(cnn3-c3ccccc3)c(=O)[nH]2)cc1	-0.11
Cc1ccc(-c2cc(C(=O)OC(C)C(=O)Nc3cccc([N+](=O)[O-])c3)[nH]n2)cc1 (stereo not shown)	0.25
Cc1ccc(N(C)S(=O)(=O)c2cccc(C(=O)Nc3ccc(C(N)=O)cc3)c2)cc1	0.46
NC(=O)NCc1ccc(C(=O)Nc2nc(-c3c[nH]c(C(N)=O)c3)cs2)cc1	0.11
CCOc1ccc(NC(=O)CN(C)Cc2ccc(C(=O)Nc3ccccc3)cc2)cc1OCC	-0.02
C=CCOc1ccc(C(=O)C2=C(O)C(=O)N(CCN3CCOCC3)C2c2ccco2)cc1 (stereo not shown)	-0.01
Cc1cccc(-n2ccnc2SCC(=O)Nc2ccc(S(=O)(=O)Nc3nccs3)cc2)c1C	0.13

— publication PMC6925144, “A prospective compound screening contest identified broader inhibitors for Sirtuin 1” (Scientific Reports, 2019)
